# High-throughput results from PubChem BioAssay.
# The list is not random: actives were taken first. Their share in the collection is about 8%.
# Marburg entry inh: inhibitors of Marburg virus binding or cell entry; Marburg virus pseudotyped entry inhibition, cell reporter; 1.8% of 300,000 active; Potency, µM (top dose mostly 37.8 µM), for inactives: top-dose activity change, negative = inhibition, usual class: inhibitors; calls by dose curve; tested in HEK293 cells; also: potency is read from the fitted curve at half-maximal effect; % is scaled to controls: 0 for no effect and ±100 for the full control effect
# FMDV antiviral: antivirals against foot and mouth disease virus; FMDV antiviral cell-based qHTS; Potency, µM (series often up to 57.9 µM), inactives show at the top dose activity change, negative = inhibition, actives largely listed as inhibitors; 1.2% of 410,000 active; AID 1159524; calls by dose curve; tested in HEK293T cells; also: read-out not given here; potency is read from the fitted curve at half-maximal effect; % is scaled to controls: 0 for no effect and ±100 for the full control effect; nearly all actives have a fitted effect of over 45% in size
# HCV inh: HCV inhibition; Huh7.5.1 HCVcc-Cre infection, luciferase reporter, 44 h; Potency, µM (series often up to 41.8 µM), for inactives: at the highest dose activity change, negative = inhibition, actives largely listed as inhibitors; 3.4% of 340,000 active; AID 651820; active = well fitted inhibition curve with a large enough effect; inconclusive = small, poorly fitted or top-dose-only effect, or another doubt; inactive = no such curve, though single readings can be large or run the other way; also: potency is read from the fitted curve at half-maximal effect; % is scaled to controls: 0 for no effect and ±100 for the full control effect
#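 Seed cells (1,000/well) for 4 h; treat with compound and infect with HCVcc-Cre, moi about 0.5. Incubate 44 h, then detect luciferase activity.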
# HCMV inh: human cytomegalovirus inhibition; activity change, negative = inhibition, % at 57.5 µM; AID 1259415; 4.5% of 410,000 active; HFF cells, HCMV-luciferase reporter, 72 h; hits give low values; in the data active = activity change below about -60%; inconclusive = no clear call, values can overlap the other calls; inactive = above about -39%; also: % is scaled to controls: 0 for no effect and ±100 for the full control effect
#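 Cell-based, HFFs, 1000 cells/well, 16 h 37C; cpds in DMSO + HCMV-luc, MOI 1 PFU/cell; 72 h 37C; OneGlo luminescence after 5 min RT; norm. to buffer vs Salinomycin 10uM.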
# SARS PLP yeast: SARS-CoV PLP inhibition in yeast; S. cerevisiae expressing SARS-CoV PLpro, growth rescue; Potency, µM (doses to about 32.9 µM), for inactives: at the top dose activity, positive = growth rescue, most hits filed as activators; 0.19% of 330,000 active; calls by dose curve; also: potency is read from the fitted curve at half-maximal effect; 0% is about no effect; nearly all actives have a fitted effect of over 55% in size
# Lassa entry inh: inhibitors of Lassa virus binding or cell entry. Lassa virus pseudotype entry inhibition, cell reporter. Potency, µM (highest dose often 37.9 µM), for the others: at the highest dose activity change, negative = inhibition, most hits filed as inhibitors. 1.2% of 300,000 active. AID 540256; calls by dose curve; tested in HEK293 cells; also: potency is read from the fitted curve at half-maximal effect; % is scaled to controls: 0 for no effect and ±100 for the full control effect; nearly all actives have a fitted effect of over 50% in size
# Numbers without * were called inactive; u = inconclusive; x = no result given; [ ] = another dose, or the depositor's remark.
SMILES,Marburg entry inh,FMDV antiviral,HCV inh,HCMV inh,SARS PLP yeast,Lassa entry inh
NC1=NC[C@H](Cc2ccc(O)cc2)N1CCC12CC3CC(CC(C3)C1)C2,x,u,2%,-73*,-3%,x
Cc1ccccc1Cc1c(C)nc2nc(SCC(=O)NCCCN3CCCC3)nn2c1C,u,-1%,u,-25,-12%,9%[46.1 µM]
COc1ccccc1CNC(=O)c1cc(-c2ccncc2)nc2c(Cl)cccc12,u,-24%,u,-4,-3%,-3%
O=C(Nc1ccccc1)Nc1nnc(SCC(=O)N2CCCCC2)s1,x,u,x,2,x,u
CC(=O)Nc1ccc(NC(=O)C2Cc3c(-c4ccco4)ccnc3O2)cc1 (stereo unspecified),x,-7%,x,-23,x,x
COc1ccccc1CNC(=O)CS(=O)(=O)c1ccccc1,-18%[46.1 µM],12%,14%,-9,2%,u
C/C(=N/NC(=O)c1cc2ccccc2cc1O)c1ccco1,x,14%,-17%,-73*,2%,x
C=CCn1c(SCc2ccc(C#N)cc2)nnc1-c1ccccc1,-8%,-22%,13%,-29,-5%,6%
COc1ccc(C2=NCC(=S)Nc3ccc(Cl)cc32)cc1Cl,x,u,-13%,-63*,-1%,x
O=C(N/N=C/c1ccco1)C1CC1c1ccccc1 (stereo unspecified),27%,5%,u,-17,1%,18µM*
Cc1cccc(N=C2NC(=O)S/C2=C\c2ccco2)c1,-37%,6%,-16%,-35,5%,-1%
C=CCN1CN(S(=O)(=O)c2cccc(Cl)c2)c2nc3ccccc3nc21,x,-6%,4%,27,-6%,x
Cc1ccc(-c2cc(C(=O)Oc3ccccc3)c3cc(C)ccc3n2)cc1,19%[46.1 µM],-9%,x,-21,x,19%[46.1 µM]
COC(=O)c1c(-c2ccsc2)sc2ccc(-c3cc(OC)c(OC)c(OC)c3)cc12,x,u,u,-18,-9%,x
O=C1CCCC2=C1C(c1ccncc1)c1c(nc(SCc3ccccc3Cl)[nH]c1=O)N2 (stereo unspecified),10µM*,-6%,-5%,7,2%,u
O=C1OC(c2ccccc2)=NC12CC2c1ccc(Cl)cc1 (stereo unspecified),u,28µM*,6%,-7,-81%,u
O=C(CN1CCN(c2ccccc2O)CC1)Nc1ccc(S(=O)(=O)N2CCCCCC2)cc1,-14%,u,u,-25,1%,-12%
C=CCn1c(/N=C/c2ccc(OC)cc2)nc2ccccc21,x,22%,12%,x,-1%,x
O=c1cnnc(N/N=C/c2ccccn2)[nH]1,x,-18%,6.3µM*,-32,u,x
Cc1ccccc1OCc1ccc(-c2nc(C#N)c(N3CCC(C(N)=O)CC3)o2)o1,u,-18%,x,-38,x,-13%[46.1 µM]
Cc1cccn2c(=O)c3cc(C(=O)NC(C)c4ccccc4)c(=N)n(CCOCCO)c3nc12 (stereo unspecified),u,1%,x,21,x,0%[46.1 µM]
C[C@@H]1CC2C3CCC4=CC(=O)C=C[C@]4(C)[C@@]3(F)[C@@H](O)C[C@]2(C)[C@@]1(O)C(=O)CO (stereo partly specified),-5%,x,x,x,x,x
O=C1C=Cc2cccc3ccc(O)c1c23,-18%[46.1 µM],9%,u,-68*,x,-3%[46.1 µM]
O=C(COc1ccc(C(=O)c2ccccc2)cc1)NCc1ccc(F)cc1,u,-15%,-8%,-76*,10%,u
COc1ccc(CCN2C(=O)CC(Cc3ccc(C)cc3)C2=O)cc1OC (stereo unspecified),9%[46.1 µM],-13%,-1%,-64*,0%,2%
O=C(Nc1ccccc1-c1nc2ccccc2s1)c1ccco1,-16%,-30%,4µM*,17,-2%,-13%
CCN1C(=O)/C(=C/c2nc3ccccc3c(=O)n2-c2ccc(C)cc2)c2ccccc21,u,u,-10%,-78*,4%,-19%
N#CCSc1nnc(COc2cccc3ccccc23)n1-c1ccccc1,u,14µM*,u,-15,-4%,u
Cc1nc2ccccn2c1C(=O)NNS(=O)(=O)c1ccc(C(C)(C)C)cc1,u,u,u,-63*,4%,u
